# According to ChEMBL document CHEMBL4513146, “CO-ADD screening of Karazin Kharkiv National University (Ukraine) compounds”:
# About 30 (0.1%) of roughly 23,000 compounds showed an effect of 50% or more. The sample holds strong results, similar compounds and a random draw of the others, so the mix is not that of the screen. Entries with a potency or affinity are not part of this list.
# Test system: Pseudomonas aeruginosa
# Settings: Concentration 32 ug.mL-1;; ASSAY_TEST Inhibition of Bacterial Growth; detection method Absorption (OD600); MEDIA CAMHB; plate type 384well; NBS; CORNING #3640; time 18 hr
row,Structure (SMILES),Inhibition
1,COc1ccc(-c2cc3c4nn(CC(=O)Nc5ccc(F)cc5)c(=O)n4ccn3n2)cc1,-1.39%
2,O=C(CSc1nnc2c(=O)n(Cc3ccc(F)cc3)ccn12)NC1CCCC1,8.47%
3,Cc1ccc(Oc2nccn3c(=O)n(CC(=O)Nc4ccc(Cl)cc4F)nc23)cc1,0.79%
4,Cc1cccc(N(Cc2ccc(F)cc2)S(=O)(=O)c2cccn3c(C)nnc23)c1,11.57%
5,COc1cccc(CSc2nnc3c(=O)n(-c4ccc(Br)cc4)ccn23)c1,16.71%
6,Cc1ccccc1Oc1nccn2c(=O)n(CC(=O)Nc3ccc(Cl)c(Cl)c3)nc12,3.97%
7,O=C(Cn1nc2c(Sc3ccccc3)nccn2c1=O)Nc1ccc(Br)cc1F,11.79%
8,COc1ccc(CNC(=O)CCc2nnc3c4cc(-c5ccc(Cl)cc5)nn4ccn23)cc1OC,9.37%
9,O=C(Cn1nc2c(Sc3ccccc3)nccn2c1=O)Nc1ccc2c(c1)OCCO2,17.83%
